{
  "source": "PubChem BioAssay AID629",
  "about": "(Emory University Molecular Libraries Screening Center, 2007)",
  "note": "Out of some 86,000 compounds screened, about 1,400 (1.6%) were called active. The sample holds actives, similar compounds and a random draw of the others, so the mix is not that of the screen. A number with no mark means an inactive call. Rule as the data show it: active = inhibition above about 50%; inactive = the rest.",
  "data": [
    {"molecular_target": "Estrogen receptor (Homo sapiens) (UniProt P03372)", "sequence (P03372 whole entry, looked up, the tested form may be a part)": "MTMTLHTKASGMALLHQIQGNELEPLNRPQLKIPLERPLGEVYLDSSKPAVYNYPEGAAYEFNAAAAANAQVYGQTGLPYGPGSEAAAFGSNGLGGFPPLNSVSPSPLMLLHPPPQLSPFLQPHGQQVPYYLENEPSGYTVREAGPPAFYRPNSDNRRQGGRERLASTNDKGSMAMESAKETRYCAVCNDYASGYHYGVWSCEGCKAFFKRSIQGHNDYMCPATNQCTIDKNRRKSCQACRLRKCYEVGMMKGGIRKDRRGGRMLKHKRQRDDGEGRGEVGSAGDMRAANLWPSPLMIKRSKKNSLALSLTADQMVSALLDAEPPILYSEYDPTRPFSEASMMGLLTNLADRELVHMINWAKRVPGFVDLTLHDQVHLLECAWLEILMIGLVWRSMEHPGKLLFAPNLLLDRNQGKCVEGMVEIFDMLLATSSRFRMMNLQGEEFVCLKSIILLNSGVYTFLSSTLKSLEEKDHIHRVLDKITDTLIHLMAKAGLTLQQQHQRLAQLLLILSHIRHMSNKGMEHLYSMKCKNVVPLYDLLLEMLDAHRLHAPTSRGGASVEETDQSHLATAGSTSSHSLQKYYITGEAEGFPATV", "test": "blockers of SRC-1 peptide recruitment to ERα – biochemical, TR-FRET, ERα LBD, estradiol-bound, primary screen (AID 629);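 also: 0% = receptor plus peptide control and 100% = peptide only without receptor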", "conditions": "TR-FRET ER-alpha LBD / SRC-1 peptide, at 25.6 µM, active compounds read high", "values": [
      {"molecule": "COC(=O)c1ccccc1NC(=O)CN(Cc1ccc(Cl)cc1)S(C)(=O)=O", "inhibition": "5.73%"},
      {"molecule": "Cc1nc(C)c(C(=O)Nc2ccc(C)c(F)c2)o1", "inhibition": "13.3%"},
      {"molecule": "O=C(CSc1nnnn1-c1ccccc1)NCc1ccco1", "inhibition": "33.1%"},
      {"molecule": "O=C(NCc1ccccn1)c1cc2ccccc2oc1=O", "inhibition": "-3.07%"},
      {"molecule": "COc1ccc(C)cc1-n1nnnc1SCC(=O)c1cc(C)n(Cc2ccco2)c1C", "inhibition": "56% [fluorescence artefact?] (active)"},
      {"molecule": "COC(=O)c1[nH]c2cccc(C)c2c1NC(=O)CN1CCCc2ccccc21", "inhibition": "33.1%"},
      {"molecule": "NC1=NC(=O)C2(COC(c3ccccc3Cl)OC2)S1", "note": "(centres undefined)", "inhibition": "-0.98%"},
      {"molecule": "COc1ccc(-c2ccc(-c3noc(-c4ccncc4)n3)c(OC)n2)cc1", "inhibition": "59.7% (active)"},
      {"molecule": "COc1ccc(OC)c2c1sc(=NC(=O)CN1C(=O)CCC1=O)n2C", "inhibition": "28.2%"},
      {"molecule": "Cc1nnc(SC(C)C(=O)Nc2ccc(S(=O)(=O)NC3CCCCC3)cc2)s1", "note": "(centres undefined)", "inhibition": "21.6%"},
      {"molecule": "O=C(Nc1nc(-c2ccc3c(c2)OCO3)cs1)c1ccncc1", "inhibition": "58% [fluorescence artefact?] (active)"},
      {"molecule": "O=C(Nc1ccc2nc3n(c(=O)c2c1)CCCCC3)c1ccccc1Cl", "inhibition": "1.87%"},
      {"molecule": "O=C(CCC(=O)c1cccs1)NCc1ccccc1", "inhibition": "3.23%"},
      {"molecule": "CN1CCc2c(sc3c2c(NCc2ccco2)nc2nnnn23)C1", "inhibition": "84.9% [fluorescence artefact?] (active)"},
      {"molecule": "COc1ccc(S(=O)(=O)NCc2ccc(C(=O)N(C)Cc3ccco3)cc2)cc1", "inhibition": "2.78%"},
      {"molecule": "C=C(C)CNC(=S)/N=c1\\scc(C)n1CC", "inhibition": "64.7% [fluorescence artefact?] (active)"},
      {"molecule": "Cc1cccc(NC(=O)CSc2nnc(-c3ccco3)o2)c1", "inhibition": "-9.42%"},
      {"molecule": "CC(=O)Nc1cccc(Oc2cc(C#N)c(C#N)cc2N2CCOCC2)c1", "inhibition": "8.98%"},
      {"molecule": "CCSc1ccccc1C(=O)NCc1ccc(OC)cc1", "inhibition": "-6.6%"},
      {"molecule": "O=C(NCc1ccco1)c1cccn2c(=O)c3cc(Br)ccc3nc12", "inhibition": "56.4% [fluorescence artefact?] (active)"},
      {"molecule": "COc1ccc(OC)c(-n2nnnc2SCC(=O)Nc2cc(C)ccc2OC)c1", "inhibition": "4.13%"},
      {"molecule": "COCCn1c(SCc2nnc(-c3ccc(OC)c(OC)c3)o2)nc2sc3c(c2c1=O)CCC3", "inhibition": "-16.5%"},
      {"molecule": "O=C(Cn1nnc(-c2ccc3c(c2)OCO3)n1)NCc1ccco1", "inhibition": "41.7%"},
      {"molecule": "COc1ccc(N2CCN(C(=O)CSc3ncnc4c3cnn4-c3ccc(OC)cc3)CC2)cc1", "inhibition": "-7.43%"},
      {"molecule": "C=CCO/N=C(\\C)c1c(O)c(C)c(-c2ccccc2)n(-c2ccccc2)c1=O", "inhibition": "2.56%"},
      {"molecule": "CNc1nc(SC)nc(N(C#N)CC(=O)OC)n1", "inhibition": "-12.1%"},
      {"molecule": "COc1ccc(OC)c(NC(=O)c2cnn(-c3ccccc3Cl)c2NC(=O)c2ccco2)c1", "inhibition": "-3.16%"},
      {"molecule": "O=C(c1cn(-c2ccccc2)nc1-c1cccnc1)N1CCCCC1", "inhibition": "93.3% [fluorescence artefact?] (active)"},
      {"molecule": "CC(=O)C1=C(C)NC(C)=C(C(C)=O)C1c1cn(-c2ccccc2)nc1-c1cccs1", "inhibition": "-18.1%"},
      {"molecule": "O=C(NCc1ccccn1)c1ccc2nc(-c3ccco3)c(-c3ccco3)nc2c1", "inhibition": "88% [fluorescence artefact?] (active)"},
      {"molecule": "CCCC1(C(=O)OCC)NC(c2ccc(N(C)C)cc2)C2C(=O)N(c3ccc4c(c3)OCCO4)C(=O)C21", "note": "(centres undefined)", "inhibition": "-19%"},
      {"molecule": "CN(c1ccc(C(=O)NCc2ccccn2)cc1)S(C)(=O)=O", "inhibition": "-0.26%"},
      {"molecule": "CC(=O)NC1=NN(C(C)=O)C(C)(c2ccc(Cl)s2)S1", "note": "(centres undefined)", "inhibition": "2.57%"},
      {"molecule": "CCOC(=O)N1CCN(C(=O)c2cc3c(ccc4ccccc43)oc2=O)CC1", "inhibition": "-9.07%"},
      {"molecule": "Cc1nc(NNC(=O)c2ccccc2)cc(-c2ccccc2)n1", "inhibition": "-1.45%"},
      {"molecule": "COCCCn1c2nc3ccccc3nc2c2c(=O)n(Cc3ccc(Cl)cc3)c(C)nc21", "inhibition": "22.2%"},
      {"molecule": "O=C(N/N=C\\c1cccc(Br)c1)c1ccccc1-n1cccc1", "inhibition": "-1.04%"},
      {"molecule": "COc1ccc(S(=O)(=O)N/N=C\\c2ccc(OC)c(COc3ccc(C)cc3[N+](=O)[O-])c2)cc1", "inhibition": "17.7%"},
      {"molecule": "COc1cccc(NC(=O)Cc2ccc(C)cc2)c1", "inhibition": "-3.07%"},
      {"molecule": "COCCNS(=O)(=O)c1cc(Br)ccc1OC", "inhibition": "3.01%"},
      {"molecule": "O=C(COC(=O)C12CC3CC(CC(C3)C1)C2)NCc1ccco1", "inhibition": "21%"},
      {"molecule": "COc1cccc(NC(=O)CN2CCN(c3nc(-c4cccc(OC)c4)cs3)CC2)c1", "inhibition": "-8.12%"},
      {"molecule": "COCCCn1c(Cc2csc(Nc3cccc(Cl)c3)n2)nnc1SCC(=O)OC1CCCCC1", "inhibition": "67.4% [fluorescence artefact?] (active)"},
      {"molecule": "COc1ccc(-n2nnnc2SCC(=O)Nc2ccccc2)cc1", "inhibition": "-12.4%"}
    ]}
  ]
}
